Source: the supplement of paper PMC8728848
The full list was thinned out, with the strongest signals kept by preference.

Legend:
Assay in all cases: glycan array binding signal (z-score within array); higher = stronger binding
Details in all cases: glycan notation: IUPAC condensed, linker removed
[1] = biological target: Fuc(a1-2)Gal(b1-4)Glc
Summary of the method: (§1)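 The binding signal is a Z-score computed within each array. Data were drawn from 3228 arrays in the Consortium for Functional Glycomics database, restricted to those with a known protein sequence. Scores were averaged over arrays of the same protein sequence at different concentrations or buffers, and over linkers, and negative values can be taken as non-binding.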

[2] = biological target: Fuc(a1-2)Gal(b1-4)GlcNAc
Summary of the method: as §1

[3] = biological target: Fuc(a1-2)Gal(b1-4)GlcNAc(b1-3)GalNAc
Summary of the method: as §1

[4] = biological target: Fuc(a1-2)Gal(b1-4)GlcNAc(b1-3)[Fuc(a1-3)[Gal(b1-4)]GlcNAc(b1-6)]Gal(b1-4)Glc
Summary of the method: as §1

[5] = biological target: Fuc(a1-2)Gal(b1-4)[Fuc(a1-3)]GlcNAc(b1-2)[Fuc(a1-2)Gal(b1-4)[Fuc(a1-3)]GlcNAc(b1-4)]Man(a1-3)[Fuc(a1-2)Gal(b1-4)[Fuc(a1-3)]GlcNAc(b1-2)Man(a1-6)]Man(b1-4)GlcNAc(b1-4)GlcNAc
Summary of the method: as §1

[6] = biological target: Fuc(a1-2)Gal(b1-4)[Fuc(a1-3)]GlcNAc(b1-3)Gal(b1-4)[Fuc(a1-3)]GlcNAc(b1-3)Gal(b1-4)[Fuc(a1-3)]GlcNAc
Summary of the method: as §1

[7] = biological target: Fuc(a1-2)[Gal(a1-3)]Gal(b1-3)GlcNAc(b1-6)GalNAc
Summary of the method: as §1

[8] = biological target: Fuc(a1-2)[Gal(a1-3)]Gal(b1-4)GlcNAc(b1-3)[Fuc(a1-2)[Gal(a1-3)]Gal(b1-4)GlcNAc(b1-6)]GalNAc
Summary of the method: as §1

[9] = biological target: Fuc(a1-2)[GalNAc(a1-3)]Gal(b1-3)GlcNAc
Summary of the method: as §1

[10] = biological target: Fuc(a1-2)[GalNAc(a1-3)]Gal(b1-4)GlcNAc(b1-2)Man
Summary of the method: as §1

[11] = biological target: Fuc(a1-2)[GalNAc(a1-3)]Gal(b1-4)[Fuc(a1-3)]GlcNAc(b1-3)GalNAc
Summary of the method: as §1

[12] = biological target: Fuc(a1-3)[Gal(b1-4)]Glc6S
Summary of the method: as §1

[13] = biological target: Fuc(a1-3)[Gal(b1-4)]GlcNAc(b1-2)Man
Summary of the method: as §1

[14] = biological target: Fuc(a1-4)GlcNAc
Summary of the method: as §1

[15] = biological target: Gal(a1-3)Gal(b1-3)GlcNAc
Summary of the method: as §1

[16] = biological target: Gal(b1-4)GlcNAc(b1-2)Man(a1-6)Man(b1-4)GlcNAc(b1-4)GlcNAc
Summary of the method: as §1

[17] = biological target: Gal(b1-4)GlcNAc(b1-3)Gal(b1-4)GlcNAc(b1-3)[Gal(b1-4)GlcNAc(b1-3)Gal(b1-4)GlcNAc(b1-6)]GalNAc
Summary of the method: as §1

[18] = biological target: GalNAc(a1-3)GalNAc
Summary of the method: as §1

[19] = biological target: GalNAc(b1-4)GlcNAc
Summary of the method: as §1

[20] = biological target: GalNAc(b1-4)GlcNAc(b1-2)Man
Summary of the method: as §1

[21] = biological target: GalNAc(b1-4)GlcNAc6S
Summary of the method: as §1

[22] = biological target: GalNAc3S(b1-4)GlcNAc3S
Summary of the method: as §1

[23] = biological target: Glc(b1-4)Glc
Summary of the method: as §1

[24] = biological target: GlcA(b1-6)Gal
Summary of the method: as §1

[25] = biological target: GlcNAc(b1-3)Gal(b1-4)GlcNAc(b1-3)Gal(b1-4)GlcNAc(b1-2)[GlcNAc(b1-3)Gal(b1-4)GlcNAc(b1-3)Gal(b1-4)GlcNAc(b1-6)]Man(a1-6)[GlcNAc(b1-3)Gal(b1-4)GlcNAc(b1-3)Gal(b1-4)GlcNAc(b1-2)Man(a1-3)]Man(b1-4)GlcNAc(b1-4)[Fuc(a1-6)]GlcNAc
Summary of the method: as §1

[26] = biological target: GlcNAc(b1-3)Gal(b1-4)GlcNAc(b1-3)Gal(b1-4)GlcNAc(b1-3)Gal(b1-4)GlcNAc(b1-2)[GlcNAc(b1-3)Gal(b1-4)GlcNAc(b1-3)Gal(b1-4)GlcNAc(b1-3)Gal(b1-4)GlcNAc(b1-6)]Man(a1-6)[GlcNAc(b1-3)Gal(b1-4)GlcNAc(b1-3)Gal(b1-4)GlcNAc(b1-3)Gal(b1-4)GlcNAc(b1-2)Man(a1-3)]Man(b1-4)GlcNAc(b1-4)[Fuc(a1-6)]GlcNAc
Summary of the method: as §1

[27] = biological target: GlcNAc(b1-3)Gal(b1-4)GlcNAc(b1-3)GalNAc
Summary of the method: as §1

[28] = biological target: GlcNAc(b1-3)[GlcNAc(b1-4)][GlcNAc(b1-6)]GlcNAc
Summary of the method: as §1

[29] = biological target: GlcNAc(b1-6)Gal(b1-4)GlcNAc
Summary of the method: as §1

[30] = biological target: Man(a1-3)[Man(a1-6)]Man(b1-4)GlcNAc(b1-4)[Fuc(a1-6)]GlcNAc
Summary of the method: as §1

B1: SP16663B-bot-321-25-321 (Bacteroides ovatus) (protein)
chain: DDDDEVTMNSKFYLSTKVFPVDSYEASLSVILKDNSVVVNELQPNYRFVACATERLSKDVKITADSDDNLVSAYNKANDTEYNILPAENYSFTNKTVTIENGESVSGDSIKIELLNVGSLTTEGGYLLPVTISSIEGNNLDALSSNRGVVYLKIQNIHVNVESGQPAEGTLIADRSGWTVKVAPTTRGDAKNLIDGTNSDVARDGGAEYWLTVDIGKVQTLTGIRNKCYASSYSPTAVEVFTSSDGAKWKSIGAVTISKSGTQYIKFSKAVETRYLKYYVKQGPNTVSLTEFDLYAK
glycan array binding signal (z-score) [1]: -0.653
glycan array binding signal (z-score) [2]: -0.156
glycan array binding signal (z-score) [3]: -0.106
glycan array binding signal (z-score) [4]: -0.632
glycan array binding signal (z-score) [5]: -0.394
glycan array binding signal (z-score) [6]: -0.007
glycan array binding signal (z-score) [7]: -0.437
glycan array binding signal (z-score) [8]: 1.9
glycan array binding signal (z-score) [9]: 0.071
glycan array binding signal (z-score) [10]: 1.04
glycan array binding signal (z-score) [11]: 0.604
glycan array binding signal (z-score) [12]: 1.36
glycan array binding signal (z-score) [13]: 0.558
glycan array binding signal (z-score) [14]: 21.5
glycan array binding signal (z-score) [15]: 0.607
glycan array binding signal (z-score) [16]: -0.62
glycan array binding signal (z-score) [17]: 1.04
glycan array binding signal (z-score) [18]: -0.141
glycan array binding signal (z-score) [19]: 1.29
glycan array binding signal (z-score) [20]: 1.72
glycan array binding signal (z-score) [21]: -0.779
glycan array binding signal (z-score) [22]: -0.087
glycan array binding signal (z-score) [23]: 0.122
glycan array binding signal (z-score) [24]: 0.013
glycan array binding signal (z-score) [25]: 2.65
glycan array binding signal (z-score) [26]: 1.28
glycan array binding signal (z-score) [27]: -0.536
glycan array binding signal (z-score) [28]: -0.112
glycan array binding signal (z-score) [29]: 1.33
glycan array binding signal (z-score) [30]: 0.967
